GPR151 activ – activates the human receptor GPR151; Q8TDV0; PathHunter beta-arrestin GPR151 cells, luminescence; activation, % at 11.2 µM; 650,000 compounds, 1% hits; in the data active = activation above about 4.9%;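 also: 0% = median of compound wells and 100% = cells with positive control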
MITF inh – inhibitors of human MITF; O75030; AlphaScreen MITF homodimerization, bead proximity signal; inhibition, % at 2.6 µM; 650,000 compounds, 0.91% hits; in the data active = inhibition above about 50%;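 also: 0% = vehicle wells with protein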
Target sequence (O75030 whole entry, looked up): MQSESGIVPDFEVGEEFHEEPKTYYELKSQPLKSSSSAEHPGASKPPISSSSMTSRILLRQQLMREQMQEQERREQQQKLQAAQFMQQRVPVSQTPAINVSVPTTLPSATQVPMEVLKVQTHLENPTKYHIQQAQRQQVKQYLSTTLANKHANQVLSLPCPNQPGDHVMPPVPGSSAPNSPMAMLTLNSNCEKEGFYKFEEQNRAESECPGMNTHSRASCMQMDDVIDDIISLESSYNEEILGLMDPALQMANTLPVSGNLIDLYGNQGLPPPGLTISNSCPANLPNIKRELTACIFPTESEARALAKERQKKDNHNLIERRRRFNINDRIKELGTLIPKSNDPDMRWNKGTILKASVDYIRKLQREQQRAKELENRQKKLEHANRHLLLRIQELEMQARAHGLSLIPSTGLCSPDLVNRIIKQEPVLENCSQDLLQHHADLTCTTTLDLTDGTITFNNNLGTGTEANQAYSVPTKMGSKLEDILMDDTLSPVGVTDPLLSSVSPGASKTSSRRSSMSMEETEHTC
FBW7 act – human FBW7 E3 ligase activation, primary screen | AlphaScreen FBW7–phospho-cyclin E peptide binding, activator screen | 650,000 compounds, 0.13% hits | Q969H0 | AID 1259310 | normalized activity (activation), % at 26.1 µM; in the data active = normalized activity above about 1.9%;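 also: purified mutant Fbw7 with reduced substrate affinity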
TEAD-YAP inh – TEAD-YAP interaction inhibition; HEK-TIYL cells, TEAD-Gal4/YAP UAS-luciferase luminescence; inhibition, % at 9.12 µM; 640,000 compounds, 1.4% hits; AID 1259422; in the data active = inhibition above about 32%;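 also: 0% = median of test compound wells and 100% = reference inhibitor wells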
Active calls of the source: *; . = no result shown. This is a sample that favours compounds with a hit; in the whole collection about 3.4% have one here.

SMILES	GPR151 activ	MITF inh	FBW7 act	TEAD-YAP inh
CCOc1cc(/C=C2/SC(=S)N(NC(=O)c3cccc(O)c3)C2=O)ccc1O	-3	13	0	-1
COc1cccc(-c2cc(=O)c3cc(OC)ccc3o2)c1	-10	8	0	70*
O=C(COc1ccc(Cl)cc1Cl)N/N=C/c1cccc([N+](=O)[O-])c1	0	20	0	-8
Cc1cc(NCc2ccccc2)nc(Nc2ccc(-n3ccnc3)cc2)n1	1	-2	0	35*
CC(C)/C=C1/CCCc2c1[nH]c1ccccc1c2=O	3	3	0	42*
c1ccc(CN2CCC(Nc3nc(-c4cccs4)nc4c3ncn4C3CCCCC3)CC2)cc1	1	15	0	0
Cc1ccc2nc(NC(=O)c3ccco3)sc2c1	-8	9	0	78*
CC1(C)CCN2CCC(C)(C)c3c(O)ccc1c32	0	23	0	38*
CC(C)[C@@H](CO)Nc1ccc2ncc(-c3cccc(CO)c3)n2n1	0	10	0	43*
CCC(C)(C)n1nnnc1CN1CCC(c2nc3ccc(Cl)cc3[nH]2)CC1	1	20	0	35*
O=C(/C=C/c1ccc2c(c1)OCO2)Nc1ccccn1	-9	0	-1	67*
CCC(C)NC(=O)CSc1nc2ccccc2c(=O)n1CCCN1CCCCC1CC (configuration not stated)	1	-5	0	1
CCc1c(C)sc(NC(=O)C2C3C=CC(C3)C2C(=O)O)c1C(=O)OC (configuration not stated)	-2	12	0	32*
CCOC(=O)c1ccc2c(c1)[C@@H]1C=CC[C@@H]1[C@H](C(=O)OCC)N2	0	10	0	-2
NCCNCCOc1ccc(OCc2ccccc2)cc1	0	10	0	-21
C/C(=C\c1ccccc1)c1nc2c(=O)n(C)c(=O)nc-2n(C)n1	-4	-8	0	34*
CC(C)[C@H]1CN(Cc2ccccc2F)CCN1C(=O)c1ccncc1	0	-3	0	-10
Cc1ccc(Nc2nc(-c3ccc(C)o3)cs2)nc1	-2	16	0	-62
COc1ccc(O[C@H]2C=C[C@@H](c3ccccc3)O[C@@H]2COC(=O)CC/C(C)=N/O[C@@H](C)CN2CCCCc3nc(C)c(C)cc32)cc1	1	2	0	.
CCCCN(CC)C(=O)c1ccc(Cl)cc1[N+](=O)[O-]	0	16	0	0
COCCNc1ccc2ncc(-c3ccc(O)c(OC)c3)n2n1	1	-2	0	55*
O=C1c2ccccc2-c2onc3c(N4CCCCCC4)cc(NCCO)c1c23	1	30	-1	37*
c1ccc2c(-c3cnn4c(N5CCOCC5)ccnc34)cccc2c1	-1	-6	0	-41
COc1ccc(Nc2cc(-c3cncc(-c4ccccc4)c3)nc(C)n2)cc1	0	-1	0	50*
COC(=O)[C@@H]1CCCN1Cc1c(C(=O)N2CCOCC2)nc2c(C)cccn12	-1	-11	0	3
SMILES	GPR151 activ	MITF inh	FBW7 act	TEAD-YAP inh
CCOc1ccc(S(=O)(=O)Nc2cc([N+](=O)[O-])ccc2OC)cc1	2	10	0	51*
Nc1ccc(-c2nn3cnnc3s2)cc1	0	10	0	-2
CC(C)c1nnc(C2CCN(C(=O)NCc3ccccc3)CC2)o1	-1	-2	1	5
Cc1ccc(C(Nc2cccc(C)n2)c2ccc3cccnc3c2O)cc1 (configuration not stated)	0	6	-1	76*
Cc1ccc(OCC(=O)N2CCN(C(=O)COc3ccc4ccccc4c3)CC2)cc1	-1	-2	0	-4
O=S(=O)(Cc1ccccc1)N1CCC(Cc2ccccc2)CC1	1	-4	0	3
COc1ccccc1NC(=O)c1c(Cl)nc(Cl)c(Cl)c1Cl	1	8	1	64*
Cc1ccc(CN2CCNC(=O)C2CC(=O)N(C)CCc2cnn(C)c2)cc1 (configuration not stated)	0	9	0	1

Assay outcomes deposited in PubChem by The Scripps Research Institute Molecular Screening Center.
